Data as given in ChEMBL document CHEMBL3433997, “St. Jude Leishmania screening dataset” (2016).

Each compound was assayed against Solute carrier family 2, facilitated glucose transporter member 1 (Homo sapiens) (UniProt P11166) (assay: ST_JUDE_LEISH: Cytotoxicity at 2uM final concentration against transgenic Leishmania Mexicana promastigotes LmGLUT1 that are glucose transport deficient and complemented with the human glucose transporter GLUT1. Activity is measured by DNA content using SYBR green in vitro).
Assay type: functional

Chain of Solute carrier family 2, facilitated glucose transporter member 1 (Homo sapiens) (P11166 whole entry): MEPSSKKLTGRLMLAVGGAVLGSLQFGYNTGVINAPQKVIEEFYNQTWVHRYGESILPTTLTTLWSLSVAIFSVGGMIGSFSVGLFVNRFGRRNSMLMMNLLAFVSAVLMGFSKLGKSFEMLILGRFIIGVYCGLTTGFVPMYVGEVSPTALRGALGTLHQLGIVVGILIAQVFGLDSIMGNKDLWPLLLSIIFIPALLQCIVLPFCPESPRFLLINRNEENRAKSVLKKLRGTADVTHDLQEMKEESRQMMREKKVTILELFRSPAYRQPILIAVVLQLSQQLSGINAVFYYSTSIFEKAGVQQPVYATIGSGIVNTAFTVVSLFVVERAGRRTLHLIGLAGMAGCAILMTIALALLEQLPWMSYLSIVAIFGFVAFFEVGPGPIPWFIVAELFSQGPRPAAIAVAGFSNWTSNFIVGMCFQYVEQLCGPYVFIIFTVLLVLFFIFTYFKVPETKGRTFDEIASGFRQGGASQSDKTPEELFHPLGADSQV

Row | SMILES | inhibition [%]
1 | O=C(Nc1cccc(CN2CCCN(Cc3ncc[nH]3)CC2)c1)c1ccc(-c2ccccc2)cc1 | 0.65
2 | O=C(Nc1ccc(Cl)cc1)Nc1cccc(-c2ccc(-c3nc4ccccc4[nH]3)cc2)c1 | 2.09
3 | COc1ccc(NCc2cccc(-c3cccc(CNCCc4ccccc4)c3)c2)cc1 | 0
4 | COc1ccc(-c2ccc(CNC(=O)c3cccc(C#N)c3)c(F)c2)cc1CN1CCCN(C)CC1 | 0.77
5 | CCCN1CCN(c2cc(NCC)c3c4c(onc24)-c2ccccc2C3=O)CC1 | 7.98
6 | Nc1nc(Nc2cccc(Cl)c2)ncc1C(=O)NCc1ccncc1 | 9.01
7 | Fc1ccc(-c2cncc(-c3ccc(F)cc3)n2)cc1 | 9.28
8 | CCC(C)NC(=O)Nc1cccc(-c2cccc(-c3nc4cccc(C)c4[nH]3)c2)c1 (stereo unspecified) | -1.54
9 | CCCNCc1ccc(-c2ccc(CN(CCOC)C(=O)c3cccc(C#N)c3)cc2)nc1 | 1.66
10 | Cc1cc(N[C@@H](Cc2ccccc2)C(=O)NCc2cccs2)nc(NCCc2cccnc2)n1 | 1.39
11 | O=[N+]([O-])c1ccc(N2CCCN(C(=S)Nc3ccc(F)cc3Br)CC2)nc1 | 1.6

Each compound was assayed against Hexose transporter 1 (Plasmodium falciparum) (UniProt O97467) (assay: ST_JUDE_LEISH: Cytotoxicity at 2uM final concentration against transgenic Leishmania Mexicana promastigotes LmPfHT that are glucose transport deficient and complemented with the Plasmodium falciparum hexose transporter. Activity is measured by DNA content using SYBR green in vitro).
Assay type: functional

Row | SMILES | inhibition [%]
12 | CCNC(=O)NC1CCN(Cc2c(-c3cccs3)nc3ccccc3c2C(=O)N[C@@H](C)C2CCCCC2)CC1 | 0.77
13 | O=C(Nc1ccc(Cl)cc1)c1ccc(CN2CCCN(Cc3ccccc3)CC2)cc1 | 3.72
14 | O=C(NCCCCN1CCC(c2ccc3c(c2O)CCCC3)CC1)c1ccc(-c2ccc(Cl)cc2)cc1 | 1.06
15 | NCCCNc1ccc(-c2ccc(NC(=O)Nc3cc(C(F)(F)F)ccc3F)cc2)cn1 | 2.81
16 | N#Cc1cccc(CN(Cc2ccc(Cl)c(Cl)c2)S(=O)(=O)c2cccc([N+](=O)[O-])c2)c1 | -0.37
17 | O=C(/C=N/O)Nc1ccccc1[N+](=O)[O-] | 0.8
18 | COc1ccc(CNC2CCN(C)CC2)cc1-c1ccc(S(=O)(=O)NCCc2ccccn2)s1 | -0.03
19 | Cc1cc(N(C)C)nc(Nc2ccc(NC(=O)C(C)Oc3ccccc3)cc2)n1 (stereo unspecified) | 14.5
20 | CC(C)Cn1cc(C2CCN(CCN3CCC(CNC(=O)c4ccc(NC(=O)c5ccc(Cl)cc5)cc4)CC3)CC2)c2ccccc21 | 7.36
21 | OC1CCCN(Cc2ccc(-c3cccc(-c4nc5ccccc5[nH]4)c3)cc2)C1 (stereo unspecified) | 1.57
22 | Cc1ccc(NCc2cccc(F)c2)cc1S(=O)(=O)N[C@@H]1CCN(C#N)C1 | 3.53
23 | Cc1cccc2nc(-c3ccc(-c4cccc(NC(=O)Nc5ccc(F)c(F)c5F)c4)cc3)[nH]c12 | 3.05
24 | Cc1ccc(C(C(=O)Nc2ccc(N3CCNCC3)c(Cl)c2)c2ccccc2)cc1 (stereo unspecified) | 0.84
25 | Cc1c(OC(C)C)nc2ccccc2c1C(=O)N[C@H](c1cccc(F)c1)C1CC1 | -0.55
26 | Cc1nc(N)nc(N)c1OCCCCOc1ccccc1 | 2.98
27 | O=c1cc(NCCCNCc2cc3c(Cl)cccc3s2)[nH]c2ccccc12 | -0.8
28 | CCOc1cc(C(=O)Nc2ccc3nc(N(CC)CC)cc(C)c3c2)cc(OCC)c1OCC | -0.88
29 | Oc1ccc2[nH]c(-c3ccc(OC(F)(F)F)cc3)nc2c1CNC1CCCC1 | 3.35
30 | CCNc1cc(C(=O)N[C@@H](Cc2ccccc2)[C@H](O)CN[C@H](C)c2ccccc2)cc(N2CCCC2=O)c1 | 3.88
31 | COc1cccc(O)c1CN1CCC2(CCCN(Cc3ccc(F)cc3)C2)C1 (stereo unspecified) | 2.73

Row | SMILES | inhibition [%]
32 | Cc1cc(N2CCCCC2)nc2ccc(NC(=O)c3cncc(Br)c3)cc12 | 9.8
33 | CC(CN1CCN(C)CC1)C(=O)Nc1cccc(-c2ccc(-c3nc4ccccc4[nH]3)s2)c1 (stereo unspecified) | -1.46
34 | CC1CN(CC(O)Cn2c3ccc(Br)cc3c3cc(Br)ccc32)CC(C)O1 (stereo unspecified) | 2.45
35 | O=C(NCCCCN1CCC(O)(c2ccc3c(c2)OCO3)CC1)c1ccc(NC(=O)c2ccc(Cl)cc2)cc1 | 1.45
36 | CCc1cccc(NC(=O)c2ccc(CN3CCCN(CC4CCCCC4)CC3)cc2)c1 | 10
37 | CN(C)CCNC(=O)c1ccc2c(c1)ncn2-c1cc(OCc2ccccc2C(F)(F)F)c(C(N)=O)s1.CN(C)CCNC(=O)c1ccc2ncn(-c3cc(OCc4ccccc4C(F)(F)F)c(C(N)=O)s3)c2c1 | 1.7
38 | Cc1ccc(NC(=O)N2CCC(n3c(-c4ccccc4)nc4cccnc43)CC2)cc1F | 7.11
39 | Nc1nc(N)c2c(n1)CCc1cc(Br)ccc1-2 | 4.52
40 | CN(C)Cc1ccc2cc(NC(=O)c3ccc(-c4ccc(Cl)cc4)cc3)ccc2c1 | 3.04
41 | O=C(Nc1cccc(CN2CCCN(Cc3ncc[nH]3)CC2)c1)c1ccc(-c2ccccc2)cc1 | 1.21
42 | O=C(Nc1ccc(Cl)cc1)Nc1cccc(-c2ccc(-c3nc4ccccc4[nH]3)cc2)c1 | 1.83
43 | COc1ccc(NCc2cccc(-c3cccc(CNCCc4ccccc4)c3)c2)cc1 | 0.51
44 | COc1ccc(-c2ccc(CNC(=O)c3cccc(C#N)c3)c(F)c2)cc1CN1CCCN(C)CC1 | -4.93
45 | CCCN1CCN(c2cc(NCC)c3c4c(onc24)-c2ccccc2C3=O)CC1 | 8.22
46 | Nc1nc(Nc2cccc(Cl)c2)ncc1C(=O)NCc1ccncc1 | 7.86
47 | Fc1ccc(-c2cncc(-c3ccc(F)cc3)n2)cc1 | 6.64
48 | CCC(C)NC(=O)Nc1cccc(-c2cccc(-c3nc4cccc(C)c4[nH]3)c2)c1 (stereo unspecified) | -0.37
49 | CCCNCc1ccc(-c2ccc(CN(CCOC)C(=O)c3cccc(C#N)c3)cc2)nc1 | 1.45
50 | Cc1cc(N[C@@H](Cc2ccccc2)C(=O)NCc2cccs2)nc(NCCc2cccnc2)n1 | 1.61
51 | O=[N+]([O-])c1ccc(N2CCCN(C(=S)Nc3ccc(F)cc3Br)CC2)nc1 | -0.77
